VHR inh color: blocks the human dual specificity phosphatase VHR1 | P51452 | recombinant VHR phosphatase, colorimetric substrate read-out | inhibition, % at 20 µM | 50,000 tested, 0.7% active | AID 1992; in the data active means inhibition above about 60%
Target sequence (P51452 whole entry, looked up): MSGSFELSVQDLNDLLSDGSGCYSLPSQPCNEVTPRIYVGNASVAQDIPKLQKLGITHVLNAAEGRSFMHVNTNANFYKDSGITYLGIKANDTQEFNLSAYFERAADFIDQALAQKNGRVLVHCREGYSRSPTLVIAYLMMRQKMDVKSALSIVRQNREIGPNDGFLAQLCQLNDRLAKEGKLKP
Large screens that a line does not name were inactive. The sample as a whole holds a higher share of hits than the screen did.

COc1ccc2nc(NC(=O)C(C)(C)C)sc2c1	none
Cc1cc(Br)ccc1N1C(=O)/C(=C/c2cc(C)n(C)c2C)C(=O)NC1=S	none
NC1=NC(=O)C(CC(=O)Nc2ccccc2F)S1 (stereo unspecified)	none
CC(=O)Nc1ccc(S(=O)(=O)Nc2ccc(C)c(Br)c2)cc1	none
Cc1ccccc1NC(=O)c1ccc(C)c(S(=O)(=O)Nc2cccc([N+](=O)[O-])c2)c1	none
COc1ccc2c(c1)c(/C=C/c1nc3ccccc3c(=O)n1-c1cccc([N+](=O)[O-])c1)c(C)n2C	none
N#Cc1c(/N=C/c2c[nH]c3ccccc23)sc2c1CCCC2	none
Cc1ccc(C)n1-c1ccc(SCC(=O)O)cc1	VHR inh color 91
O=C(Nc1ccccc1)N1CCN(Cc2ccc3c(c2)OCO3)CC1	VHR inh color 101
CC(C)=C1C2C=CC1C1C(=O)N(c3ccc(C)cc3[N+](=O)[O-])C(=O)C21 (stereo unspecified)	none
Cc1ccc(N2NC(=O)/C(=C/c3ccc(O)c(O)c3)C2=O)cc1	none
Cn1c(O)c(/C=C2/C=CC=N2)c(=O)n(-c2ccccc2)c1=S	VHR inh color 69
CC/C(CNC(=O)c1ccccc1)=N/NC(=O)CN(CC)c1ccccc1	none
O=C1NC(=Nc2ccc(O)cc2)S/C1=C/C=C/c1ccccc1	none
COc1ccccc1/C=C1\SC(N2CCOCC2)=NC1=O	none
CCCN1CCC(=NNC(=O)c2cccc(Cl)c2)CC1	none
CC1=C(C(=O)OCCc2ccccc2)C(c2ccccc2OC(C)C)CC(=O)N1 (stereo unspecified)	none
O=C(/C=C/c1ccc2c(c1)OCO2)NCc1ccc2c(c1)OCO2	none
CCN(CC)S(=O)(=O)c1ccc(NC(=S)Nc2ccccc2)cc1	none
N#CC1=C(S)NC(=O)C(C#N)C12CCCCC2 (stereo unspecified)	VHR inh color 81
O=C(NC(Cc1ccccc1)C(=O)Nc1ccccc1)OCc1ccccc1 (stereo unspecified)	none
Cc1ccc(N(CC(=O)NC(C)C)S(C)(=O)=O)cc1Cl	none
CC(C)c1ccc(N2C(=O)NC(=O)/C(=C/c3ccc(Br)o3)C2=O)cc1	VHR inh color 82
O=C(Nc1ccccc1C(F)(F)F)c1ccc(-c2cc(Cl)ccc2Cl)o1	VHR inh color 112
O=C(Nc1ccc(NC(=O)c2ccc(-c3ccc(Cl)cc3Cl)o2)cc1)c1ccccc1	none
Cc1ccccc1/C=C1/SC(N)=NC1=O	none
O=C(/C=C/c1ccc2c(c1)OCO2)NC1CC2CCC1C2 (stereo unspecified)	none
O=[N+]([O-])c1ccccc1OCCOc1ncnc2ccccc12	none
O=[N+]([O-])c1ccc(COc2ccc(/C=N/Nc3nc4ccccc4s3)cc2)cc1	none
COc1ccc(C2CC(=O)C3=C(C2)Nc2ccccc2NC3c2ccc(OC)c(OC)c2)cc1 (stereo unspecified)	none
COc1ccccc1NC(=O)c1c(N)sc2c1CCC2	none
O=C1NC(=S)N(c2ccccc2F)C(=O)C1=Cc1ccco1	VHR inh color 87
C=CCN1C(=O)/C(=C\C=C\c2ccco2)C(=O)NC1=S	VHR inh color 88
CC(=O)Nc1ccc(NC(=S)Nc2ccccc2)cc1	none
O=[N+]([O-])c1cc(-n2cnnn2)ccc1Sc1nnnn1-c1ccccc1	none
Cc1cc(C)c(OCCCN2CCOCC2)c(C)c1	none
Cc1ccc(C)n1-c1cc(C(=O)O)ccc1Cl	VHR inh color 83
CCOC(=O)c1c(NC(=O)/C=C/c2ccccc2)sc(C)c1C	none
O=C(/C=C/c1cn(Cc2ccccc2)c2ccccc12)c1ccc(Cl)cc1	none
Cc1ccc(N=C2NC(=O)/C(=C/c3ccc(F)cc3)S2)cc1Cl	none
Cc1ccc(-c2ccc(C=C3C(=O)NC(=S)NC3=O)o2)c(Br)c1	none
CCCC1=NN2C(=N)/C(=C/c3ccccc3C)C(=O)N=C2S1	none
O=C(/C=C/c1nc2ccccc2[nH]1)c1c(-c2ccccc2)c2cc(Cl)ccc2[nH]c1=O	none
N#Cc1c(-c2cccc(Br)c2)c(C#N)c2nc3ccccc3n2c1N	none
O=C(O)c1ccc(-c2cc(Cl)ccc2Cl)o1	none
Cc1cc(/C=C2/SC(=S)NC2=O)c(C)n1-c1cccc(Cl)c1	VHR inh color 95
Cc1ccc(N2NC(=O)/C(=C\c3cccc([N+](=O)[O-])c3)C2=O)cc1	none
O=C1NC(=S)N(c2ccc(Cl)c(Cl)c2)C(=O)/C1=C/c1cccs1	none
O=C(c1ccc(F)cc1)N1CCN(Cc2ccc3c(c2)OCO3)CC1	none
O=S(=O)(c1ccc(Oc2ccccc2)cc1)N1CCCCCC1	none
COc1ccc(-c2c(C#N)c(N)n3c(nc4ccccc43)c2C#N)cc1OC	VHR inh color 69
CCC(C(=O)O)P(=O)(c1ccccc1)c1ccccc1 (stereo unspecified)	none
CC1=NN(c2ccccc2)C(=O)/C1=C\c1c(O)n(-c2ccc(I)cc2)[nH]c1=O	none
CC(=O)C1=C(O)C(=O)N(CC2CCCO2)C1c1ccc(Cl)cc1Cl (stereo unspecified)	none
COc1ccccc1OCCOc1cccc(/C=N/n2cnnc2)c1	none
COc1ccc(N(CC(=O)N(C)Cc2ccccc2)S(C)(=O)=O)c(OC)c1	none
Cc1cc(C(=O)O)ccc1-n1c(C)ccc1C	none
CC(C)(C)C(=O)/C=C/c1ccc(-n2nncc2C(C)(C)C)cc1	none
CC1=C(C(=O)OC(C)C)C(c2ccccc2F)CC(=O)N1 (stereo unspecified)	VHR inh color 118
COc1ccc(/C=C2/C=C(c3ccc(OC)c(OC)c3)OC2=O)cc1OC	none
C=CCN1C(=O)/C(=C\c2ccc(-c3ccc(C)cc3Br)o2)C(=O)NC1=S	VHR inh color 88
O=C(O)CC(Cc1ccc(Br)cc1)C(=O)O (stereo unspecified)	none
Cc1ccccc1C(=O)NNC(=O)c1cccc2ccccc12	none
Cc1ccc(C(=O)Nc2sc3c(c2C(=O)N2CCCCCC2)CCC(C)C3)cc1 (stereo unspecified)	none
O=C1NC(=S)N(c2ccc(Br)cc2)C(=O)/C1=C\c1ccc(-c2ccc([N+](=O)[O-])cc2)o1	none
CCC(=O)N1c2ccccc2NC2=C(C(=O)CC(c3ccccc3)C2)C1c1ccc(F)cc1 (stereo unspecified)	VHR inh color 113
CCOc1ccc(-c2c(C)sc(N)c2C(=O)OC(C)C)cc1	none
c1ccc(CCCN2CCN(C3CCCC3)CC2)cc1	none
CCn1cc(/C=C2\C(=O)NC(=O)N(c3ccccc3)C2=O)c2ccccc21	none
O=C1NC(=S)N/C1=C/c1ccc(-c2cc(C(=O)O)ccc2Cl)o1	none
CCOc1ccccc1-n1c(O)c(C=C2C=CC=N2)c(=O)[nH]c1=O	none
O=C(Nc1cccc2ccccc12)C1C(c2ccccc2)=C1c1ccccc1	VHR inh color 100
Cc1cc([N+](=O)[O-])ccc1-c1ccc(/C=C2/C(=O)NC(=S)N(c3ccc(Cl)cc3)C2=O)o1	none
COc1ccc(C2C3=C(CC(c4ccccc4)CC3=O)Nc3ccccc3N2C(=O)C(C)C)cc1OC (stereo unspecified)	VHR inh color 99
COc1ccc(C(=O)OCCNC(=O)c2ccc[n+](C)c2)cc1OC	none
O=C1CSC(=S)N1N1C(=O)c2ccccc2C1=O	none
COc1ccc(C2CC(=O)C3=C(C2)Nc2ccccc2NC3c2ccc(-c3ccccc3)cc2)cc1OC (stereo unspecified)	none
Cc1ccc(N2C(=O)C=CC2=O)c(Br)c1	none
CCCCCOC(=O)C1=C(C)NC2=C(C(=O)CCC2)C1c1cccc(Cl)c1Cl (stereo unspecified)	none
CC1=C(C(=O)OCc2ccccc2)C(c2ccccc2OC(C)C)CC(=O)N1 (stereo unspecified)	none

Assay outcomes deposited in PubChem by Sanford-Burnham Center for Chemical Genomics.
